Screening data from PubChem.
Compounds with a hit are over-represented: about 10% of the library has one in this group of screens.
GLA inh pH 4.5: blocks human alpha-galactosidase A at pH 4.5; activity change, negative = inhibition, % at 105 µM; 230,000 tested, under 10 active; P06280; purified enzyme, 4-MU-alpha-Gal fluorescence, pH 4.5;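 further: 0% = full activity with enzyme and -100% = basal without enzyme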
GLA spleen mod: inhibits or activates alpha-galactosidase in human spleen homogenate. human spleen homogenate, 4MU-alpha-Gal fluorescence, 40 min. Potency, µM (highest dose often 80 µM), without a hit: at the highest dose activity change, negative = inhibition, most hits filed as inhibitors. 240,000 compounds, 0.008% hits. P06280;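 further: potency means the concentration at half of the fitted maximal effect; 0% = enzyme with vehicle and -100% = no enzyme basal signal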
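Human spleen homogenate (1 ug) as enzyme source, 4-methylumbelliferyl-alpha-D-galactopyranoside 1 mM final, citrate/phosphate pH 5.0 with 0.01% Tween-20. Compounds 40 min at 37C, NaOH/glycine stop; fluorescence Ex 365/Em 440, Hill-fit AC50.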
ALDH1A1 inh: blocks purified human ALDH1A1 activity. Purified ALDH1A1, NADH fluorescence, propionaldehyde substrate. 220,000 compounds, 7.3% hits. AID 1030. Potency, µM (titrated, usually from 75.3 µM), without a hit: at the highest dose activity, negative = inhibition, most hits filed as inhibitors; active means well fitted inhibition curve with a large enough effect, not every such curve was filed as active; inconclusive means small, poorly fitted or top-dose-only effect, or another doubt; inactive means no such curve, though single readings can be large or run the other way;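 further: potency means the concentration at half of the fitted maximal effect; plate controls were no enzyme wells and a reference inhibitor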
Target sequence (P00352 whole entry, looked up): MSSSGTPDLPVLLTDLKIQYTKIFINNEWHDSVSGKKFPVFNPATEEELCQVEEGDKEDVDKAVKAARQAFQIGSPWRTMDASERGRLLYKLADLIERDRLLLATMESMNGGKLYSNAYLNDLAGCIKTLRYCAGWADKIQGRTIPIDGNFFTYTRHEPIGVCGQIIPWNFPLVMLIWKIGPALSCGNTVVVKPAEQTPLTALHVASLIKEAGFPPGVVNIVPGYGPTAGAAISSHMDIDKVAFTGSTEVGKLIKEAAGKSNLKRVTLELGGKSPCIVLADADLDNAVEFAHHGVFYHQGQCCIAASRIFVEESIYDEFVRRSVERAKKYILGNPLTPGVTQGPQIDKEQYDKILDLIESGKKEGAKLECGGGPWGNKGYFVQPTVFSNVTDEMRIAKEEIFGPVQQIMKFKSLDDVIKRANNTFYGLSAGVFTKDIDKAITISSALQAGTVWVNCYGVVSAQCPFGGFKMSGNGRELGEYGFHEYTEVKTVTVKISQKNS
12-hLO inh: inhibitors of human 12-lipoxygenase (ALOX12); P18054; purified 12-hLO, xylenol orange hydroperoxide absorbance; Potency, µM (doses to about 57.1 µM), inactives show top-dose activity change, negative = inhibition, usual class: inhibitors; 150,000 compounds, 0.12% hits; further: potency means the concentration at half of the fitted maximal effect; nearly all actives have a fitted effect of over 55% in size
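Purified human 12hLO (150 nM), preincubated 15 min with compound, then 40 uM arachidonic acid for 30 min, room temperature, Hepes pH 7.0 with 0.01% Triton X-100. Hydroperoxide detected by ferrous iron/xylenol orange; 573/405 nm absorbance ratio gives reaction progress.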
PNC assembly inh: inhibitors of perinucleolar compartment assembly; 140,000 compounds, 3.1% hits; activity change (PNC), negative = inhibition, % at 10 µM; PC3M PTB-GFP, PNC prevalence imaging, 16 h; hits give low values;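 active means readout at or below -70, meaning at least 70% loss of cells showing the perinucleolar compartment, a nuclear body marking cancer cells; inconclusive means readout between -30 and a set limit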;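 further: plate controls were DMSO wells for no effect and camptothecin positive control wells for full effect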
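Compounds are pinned in duplicate onto adhered PC3M cells stably expressing GFP-tagged PTB and incubated 16 h at 37 C. Cells are then fixed, nuclei stained with Hoechst, and PNC-positive cells counted.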
HPGD inh: blocks human HPGD enzyme activity. P15428. purified HPGD, NADH fluorescence kinetic, PGE2 substrate. 150,000 compounds, 4.3% hits. Potency, µM, for inactives: at the top dose activity change, negative = inhibition, most hits filed as inhibitors; active means well fitted inhibition curve with a large enough effect, not every such curve was filed as active; inconclusive means small, poorly fitted or top-dose-only effect, or another doubt; inactive means no such curve, though single readings can be large or run the other way; further: potency means the concentration at half of the fitted maximal effect
Target sequence (P15428 whole entry, looked up): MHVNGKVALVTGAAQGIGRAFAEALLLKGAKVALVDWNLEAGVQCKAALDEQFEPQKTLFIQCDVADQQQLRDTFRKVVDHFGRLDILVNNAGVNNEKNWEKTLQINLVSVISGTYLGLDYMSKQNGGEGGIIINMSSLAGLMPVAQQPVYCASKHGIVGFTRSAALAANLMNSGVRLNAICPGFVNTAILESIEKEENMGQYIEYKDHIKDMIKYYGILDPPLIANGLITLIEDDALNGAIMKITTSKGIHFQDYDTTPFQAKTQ
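20 nM HPGD preincubated 15 min at room temperature with compound in 50 mM Tris-HCl pH 8, 0.01% Tween 20. Started with 1 mM NAD+ and 30 uM prostaglandin E2; NADH fluorescence (360/450 nm) read 5 times over 30-s intervals, last minus first.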
* marks the source's active call; other numbers are inactive results; [ ] = remark or other dose. Unless noted, the call rests on the fitted dose curve; in most records, active means well fitted curve in the direction sought with a large enough effect; inconclusive means small, poorly fitted or top-dose-only effect, or another doubt; inactive means no such curve, though single readings can be large; an effect the other way counts as inactive or inconclusive. Unless noted, on the % scale 0 is the no-effect control and ±100 the full control effect.

How did O=C(NCc1cccs1)C1CCC(CNS(=O)(=O)c2ccc(Br)s2)CC1 (stereo not drawn) do in these assays?
GLA inh pH 4.5: 2; GLA spleen mod: 2%; ALDH1A1 inh: 2.8µM*; 12-hLO inh: -2%; PNC assembly inh: -5; HPGD inh: -2%

What do the screens show for `CCC(C(=O)Nc1ccc(OC)c(Cl)c1)c1ccccc1` (stereo not drawn)?
GLA inh pH 4.5: 2; GLA spleen mod: -7%; ALDH1A1 inh: -14%; 12-hLO inh: -2%; PNC assembly inh: -28; HPGD inh: -6%

How did COc1ccc(NC(=O)CSc2nnc(Cc3cccs3)n2-c2ccc(C)cc2)cc1 do in these assays?
GLA inh pH 4.5: -4; GLA spleen mod: 4%; ALDH1A1 inh: 16µM*; 12-hLO inh: -7%; PNC assembly inh: 34; HPGD inh: -6%

How did CN(C)S(=O)(=O)c1cccc(NC(=O)Cn2cc(C(F)(F)F)cc(Cl)c2=O)c1 do in these assays?
GLA inh pH 4.5: 2; GLA spleen mod: 0%; ALDH1A1 inh: 3%

How did CCOc1ccc(N2C(=O)CN(O)C=C3N=c4ccccc4=C32)cc1 do in these assays?
GLA inh pH 4.5: 6; GLA spleen mod: 10%; ALDH1A1 inh: 10µM*

What do the screens show for `CCOC(=O)COc1ccc(S(=O)(=O)NCCC2=CCCCC2)cc1`?
GLA inh pH 4.5: -10; GLA spleen mod: -1%; ALDH1A1 inh: 32µM*; 12-hLO inh: 1%; PNC assembly inh: inconclusive; HPGD inh: -10%

How did CC1(C)Cc2c(c(-c3ccccc3)[nH]c(=O)c2C#N)CS1 do in these assays?
GLA inh pH 4.5: 13; GLA spleen mod: 7%; ALDH1A1 inh: 28µM*; 12-hLO inh: -4%; PNC assembly inh: -8; HPGD inh: inconclusive

What do the screens show for `O=C(/C(=C/O)N=Nc1ccc(Cl)cc1)c1ccncc1`?
GLA inh pH 4.5: 7; GLA spleen mod: 9%; ALDH1A1 inh: 10µM*; 12-hLO inh: -9%; PNC assembly inh: -11; HPGD inh: -15%

Results for O=C(Nc1nnc(-c2ccccc2)o1)Nc1ccc(F)cc1F ?
GLA inh pH 4.5: 2; GLA spleen mod: 2%; ALDH1A1 inh: inconclusive

What do the screens show for `O=C(CCN1C(=O)c2ccccc2C1=O)Nc1ccccn1`?
GLA inh pH 4.5: 2; GLA spleen mod: -3%; ALDH1A1 inh: -14%; 12-hLO inh: -2%; PNC assembly inh: -88*; HPGD inh: -6%

How did COc1ccc(CCNC(=O)COC(=O)c2ccc(N3CCCC3=O)cc2)cc1OC do in these assays?
GLA inh pH 4.5: -12; GLA spleen mod: 2%; ALDH1A1 inh: 4%

Results for CC(=O)c1ccc(Nc2c3ccccc3cc3occc23)cc1 ?
GLA spleen mod: 1%

How did Cc1nn2c3c(cnc2c1-c1ccccc1)C(=O)CC(c1ccco1)C3 (stereo not drawn) do in these assays?
GLA inh pH 4.5: -1; GLA spleen mod: 5%; ALDH1A1 inh: 25µM*; 12-hLO inh: -7%; PNC assembly inh: -20; HPGD inh: -13%

How did O=C(NC(=S)Nc1ccc2c(c1)OCCO2)c1cccc2ccccc12 do in these assays?
GLA inh pH 4.5: -10; GLA spleen mod: -5%; ALDH1A1 inh: 13µM*; 12-hLO inh: inconclusive; PNC assembly inh: -8; HPGD inh: -19%

Results for CCOC(=O)c1ccc(N2C(=O)c3n[nH]c(C)c3C2c2ccc(OC)cc2OC)cc1 (stereo not drawn) ?
GLA inh pH 4.5: -10; GLA spleen mod: -9%; ALDH1A1 inh: -5%; 12-hLO inh: 0%; PNC assembly inh: -119*; HPGD inh: -29%

How did Cc1[nH]c2ccccc2c1Cc1nnc(SCCC#N)o1 do in these assays?
GLA inh pH 4.5: 0; GLA spleen mod: 0%; ALDH1A1 inh: 3%; 12-hLO inh: 4%; PNC assembly inh: -100*; HPGD inh: -16%

Results for O=C(Nc1ccccc1N1CCOCC1)c1cc(Br)c(Br)s1 ?
GLA inh pH 4.5: 8; GLA spleen mod: 8%; ALDH1A1 inh: 0%

How did CCCCn1[nH]c(-c2ccccc2)cc1=O do in these assays?
GLA inh pH 4.5: inconclusive; GLA spleen mod: -4%; ALDH1A1 inh: -7%; 12-hLO inh: -3%; PNC assembly inh: 31; HPGD inh: -27%

What do the screens show for `O=C(c1cnccn1)N1CCC[C@@]2(CCN(c3ccccn3)C2)C1`?
GLA spleen mod: -2%; ALDH1A1 inh: 10%; 12-hLO inh: 0%; HPGD inh: -12%

What do the screens show for `O=C(NNC(=S)NC1CCCCC1)c1cccs1`?
GLA inh pH 4.5: 9; GLA spleen mod: 12%; ALDH1A1 inh: 2%; 12-hLO inh: 3%; PNC assembly inh: 27; HPGD inh: -26%

Results for COc1ccc(NC(=O)CSc2c3c(nc4ccccc24)CCCC3)c(OC)c1 ?
GLA inh pH 4.5: -10; GLA spleen mod: 3%; ALDH1A1 inh: -5%; 12-hLO inh: -1%; PNC assembly inh: -113*; HPGD inh: -7%

How did CCOc1cc(/C=N/Nc2ccccc2Cl)ccc1OCC(=O)O do in these assays?
GLA inh pH 4.5: 1; GLA spleen mod: -9%; ALDH1A1 inh: inconclusive; 12-hLO inh: -18%; PNC assembly inh: 39; HPGD inh: -21%

Results for O=c1/c(=C\c2cccnc2)sc2nc3ccccc3n12 ?
GLA inh pH 4.5: -17; GLA spleen mod: 5%; ALDH1A1 inh: 2%; 12-hLO inh: -3%; PNC assembly inh: 2; HPGD inh: -7%

How did O=C(NC(=S)Nc1ccc(S(=O)(=O)Nc2nccs2)cc1)c1ccccc1F do in these assays?
GLA inh pH 4.5: 5; GLA spleen mod: -9%; ALDH1A1 inh: 2µM*

Results for NC(=S)N/N=C/c1ccc(-c2ccc([N+](=O)[O-])cc2)o1 ?
GLA inh pH 4.5: -4; GLA spleen mod: 8%; ALDH1A1 inh: 0.89µM*

What do the screens show for `CC(C)(C)c1ccc(S(=O)(=O)Nc2ccc3c(c2)COC3=O)cc1`?
GLA inh pH 4.5: 4; GLA spleen mod: 8%; ALDH1A1 inh: 4.5µM*

Results for S=c1[nH]nc(-c2cc(-c3ccccc3)n[nH]2)n1/N=C/c1cccs1 ?
GLA inh pH 4.5: -5; GLA spleen mod: 2%; ALDH1A1 inh: 10%

Results for CCOC(=O)CSc1nc2nc(C)cc(C)n2n1 ?
GLA inh pH 4.5: -5; GLA spleen mod: -13%; ALDH1A1 inh: -2%; 12-hLO inh: -5%; PNC assembly inh: 28; HPGD inh: -5%
